Compound activity (PubChem BioAssay)
Shown are actives, neighbours in structure and some others; about 6.5% of the full set was active somewhere.
Marburg entry inh – blocks Marburg virus binding to or entry into cells | Marburg virus pseudotyped entry inhibition, cell reporter | AID 540276 | 300,000 tested, 1.8% active | Potency, µM (series often up to 37.8 µM), without a hit: top-dose activity change, negative = inhibition, hits mostly inhibitors; calls by dose curve; tested in HEK293 cells; also: potency is read from the fitted curve at half-maximal effect
Vaccinia mCherry – vaccinia inhibition (mCherry reporter). Vaccinia virus mCherry reporter infection, fluorescence. Potency, µM (top dose mostly 36.5 µM), inactives show at the top dose activity change, negative = inhibition, actives largely listed as inhibitors. 310,000 tested, 0.63% active. AID 720579; calls by dose curve; tested in A549 cells; also: potency is read from the fitted curve at half-maximal effect; nearly all actives have a fitted effect of over 35% in size
FMDV inh – blocks foot and mouth disease virus; FMDV antiviral cell-based qHTS; Potency, µM (titrated, usually from 57.9 µM), inactives show at the highest dose activity change, negative = inhibition, hits mostly inhibitors; AID 1159524; 410,000 tested, 1.2% active; calls by dose curve; tested in HEK293T cells; also: read-out not given here; potency is read from the fitted curve at half-maximal effect; nearly all actives have a fitted effect of over 45% in size
HCMV inh – human cytomegalovirus inhibition. HFF cells, HCMV-luciferase reporter, 72 h; active compounds read low. activity change, negative = inhibition, % at 57.5 µM. 410,000 tested, 4.5% active; in the data active = activity change below about -60%; inconclusive = no clear call, values can overlap the other calls; inactive = above about -39%
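Two-dose cell screen: HFF monolayers treated with compounds and infected with luciferase-expressing HCMV at 1 PFU/cell, 72 h at 37C, then lysed for luciferase measurement.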
LASV entry inh – blocks Lassa virus binding to or entry into cells; Potency, µM (highest dose often 37.9 µM), for the others: at the top dose activity change, negative = inhibition, hits mostly inhibitors; Lassa virus pseudotype entry inhibition, cell reporter; 300,000 tested, 1.2% active; calls by dose curve; tested in HEK293 cells; also: potency is read from the fitted curve at half-maximal effect; nearly all actives have a fitted effect of over 50% in size
VACV Venus inh – vaccinia inhibition (Venus reporter). AID 720580. Potency, µM (doses to about 36.5 µM), for the others: at the highest dose activity change, negative = inhibition, actives largely listed as inhibitors. 330,000 tested, 0.46% active. Vaccinia virus Venus reporter expression, fluorescence; calls by dose curve; tested in A549 cells; also: potency is read from the fitted curve at half-maximal effect; nearly all actives have a fitted effect of over 30% in size
Numbers without * were called inactive; i = inactive; u = inconclusive; x = not tested or not shown; [ ] = remark or other dose. % is scaled to controls: 0 for no effect and ±100 for the full control effect.

SMILES | Marburg entry inh | Vaccinia mCherry | FMDV inh | HCMV inh | LASV entry inh | VACV Venus inh
O=C(O)c1ccc(NCc2ccncc2)cc1 | 8% | x | -14% | -19 | 26% | x
Cc1ccc(CN(C(=O)COc2ccc(Cl)c(C)c2)c2ccccn2)o1 | u | i | 42% | -6 | 10%[46.1 µM] | -11%
COC(=O)c1cc2c(c3c4ccccc4n(S(=O)(=O)c4ccc(OC)cc4)c13)C(=O)N(Cc1ccco1)C2 | x | x | x | 132 | x | x
CC(=O)NCCNC(=O)c1nnc2n1CCN(C(=O)COc1ccccc1)C2 | x | x | x | 3 | x | x
Cc1ccc(-c2[nH]ncc2CNCCc2cnn(-c3ccccc3)c2)cc1C | 8.9µM* | -29% | u | 3 | -4% | -23%
Cc1ccccc1NC(=O)c1cc2c(C)nc3ccccc3c2o1 | -8%[46.1 µM] | i | u | -83* | -23% | -6%
Cc1ccc(NC(=O)CCNS(=O)(=O)c2cccs2)cc1F | 13%[46.1 µM] | 2% | 72% | 18 | 10%[46.1 µM] | 0%
CC1CCN(c2nc3c(c(=O)n(C)c(=O)n3C)n2Cc2ccccc2)CC1 | -23% | 20µM* | x | -31 | 7.3µM* | -20%
C#CCn1c(O)c(N=NC(=O)C(O)c2ccccc2)c2ccccc21 (stereo not given) | -1%[46.1 µM] | 13µM* | 20% | 48 | -1% | u
CNC(=S)N1N=C(c2ccc(C)cc2)CC1c1ccc(Br)cc1 (stereo not given) | u | x | 15% | 7 | u | x
COc1ccc(C(=O)NC2CCCc3c2cnn3-c2cccc(C)c2C)o1 (stereo not given) | x | x | -8% | -93* | x | x
Cc1nnc(N/N=C/c2ccc(Br)cc2)n1N | x | x | 8% | 71 | x | x
CSc1ncccc1C(=O)N1CCCC(C(=O)c2ccc3ccccc3c2)C1 (stereo not given) | u | -2% | u | -5 | 11µM* | -6%
O=C(OCc1cc(=O)n2ccsc2n1)C1(c2ccccc2)CC1 | x | -9% | -11% | -98* | x | -14%
Cc1ccc(S(=O)(=O)N2CCCN(c3nc(-c4cccs4)nc4ccccc34)CC2)cc1 | x | -3% | x | x | x | -16%
Cc1ccc2nc(N(CCCN(C)C)C(=O)c3sc4ccccc4c3Cl)sc2c1 | -29% | -27% | 18µM* | -78* | u | -20%
COc1ccc(NC(=O)CSc2nc(=O)n(CCN3CCOCC3)c3c2CCC3)cc1 | 0% | -19% | -8% | -33 | 1% | -6%
Cc1ccnc(NC(=O)CCC(=O)c2cccs2)c1 | u | -8% | 14µM* | -39 | u | -3%
Cc1cccc(Oc2cc(NC(=O)c3ccccc3)cc([N+](=O)[O-])c2)c1 | u | -27% | u | -64* | u | u
OC(CNCCc1ccc(C(F)(F)F)cc1)COc1ccc2ccccc2c1 (stereo not given) | u | -22% | -22% | -34 | 16µM* | u
Cc1ccc(NC(=O)c2ccc(NCCCN3CCOCC3)c([N+](=O)[O-])c2)cc1Cl | u | u | 32µM* | u | u | u
COc1cccc(C(=O)Oc2cc3c4c(c2)C(C)=CC(C)(C)N4C(=O)C3=O)c1 | u | i | x | -77* | u | -17%
C=CCN1[C@@H](CC(C)C)COc2cccc(NCCCN3CCOCC3)c2S1(=O)=O | x | x | x | -19 | x | x
c1ccc(CNc2nc(-c3ccccn3)nc3ccccc23)cc1 | u | u | u | -97* | u | -22%
O=C(NCc1ccccc1)c1ccc(-c2ccc(F)cc2)o1 | -3% | x | 24% | 17 | 6.5µM* | x
SMILES | Marburg entry inh | Vaccinia mCherry | FMDV inh | HCMV inh | LASV entry inh | VACV Venus inh
CC(C)c1ccc(NC(=O)C2C3C=CC4(O3)C2C(=O)N(CCCN2CCCCC2)C4C(=O)NC2CCCCC2)cc1 (stereo not given) | 3%[46.1 µM] | 7% | -10% | -77* | x | -3%
CCCS(=O)(=O)c1nc(S(=O)(=O)c2ccc(C)cc2)c(N2CCOCC2)s1 | 0% | i | 18% | -63* | 0% | -6%
COc1ccc(NS(=O)(=O)c2ccc(C(=O)N3CCN(Cc4ccccc4)CC3)cc2)cc1 | x | -22% | u | -31 | x | -26%
CC(C)N(C(=NCc1ccccc1)NC(=O)c1ccccc1)C(C)C | x | i | 47% | -89* | x | -13%
Cc1nc2ccn(Cc3cccnc3)c(=O)c2cc1C(=O)NCc1ccc(Cl)cc1 | x | i | -15% | -19 | u | -5%
COc1ccccc1NS(=O)(=O)c1ccc(NN=C2CCCC2)c([N+](=O)[O-])c1 | u | -19% | -22% | -79* | -16% | -30%
Cc1ccc(C(=O)CC(=O)c2ccccc2C)c(O)c1 | u | i | 26% | u | u | -9%
CCOc1ccccc1NC(=S)N(CCCN1CCOCC1)Cc1cn(C)c2ccccc12 | u | -25% | -16% | u | u | -27%
COc1ccc2ccccc2c1CN1CCc2nnc(C(NS(C)(=O)=O)C(C)C)n2CC1 (stereo not given) | x | -7% | -19% | x | x | -11%
Cc1ccc2c(c1)c1c(n2CC(O)CN2CCCCCC2)CCCC1 (stereo not given) | 6.3µM* | -21% | -28% | -77* | u | -26%
CC(=O)c1ccc(NC(=O)Cn2nc(C(F)(F)F)c3c2CCC3)cc1 | u | -7% | 26% | 35 | 13%[46.1 µM] | 2%
Oc1ccc(Br)cc1/C=N/Nc1ncc(-c2ccccc2)cn1 | -33% | i | -14% | -33 | -25% | 7%
CC(NC(=O)C(Cc1ccccc1)N1C(=O)C2C3CCC(C3)C2C1=O)c1ccccc1 (stereo not given) | -1% | x | 19% | -61* | u | x
COC(=O)c1ccccc1NC(=O)[C@H]1COc2ccccc2O1 | -32% | x | x | x | x | x
CCCOC(=O)CSC1=C(C#N)[C@H](c2ccccc2OC)[C@H](C#N)C(=O)N1 | 6% | x | x | x | x | x
Nc1ccc2ccc(N)cc2c1 | x | x | x | -65* | x | x
Cc1ccc(C(O)(C(=O)NN(C(=O)c2ccccc2)c2ccccc2)c2ccc(C)cc2)cc1 | u | -14% | 8% | 29 | -6% | 2%
COc1ccc(C(=O)Oc2cc3c4c(c2)C(C)=CC(C)(C)N4C(=O)C3=O)cc1OC | u | -12% | u | -14 | 12% | -6%
NC1=NC[C@H](Cc2ccc(O)cc2)N1CCc1cc(C(F)(F)F)cc(C(F)(F)F)c1 | x | -11% | -14% | -26 | x | -1%
O=C(Nc1ccccc1F)Nc1cc(S(=O)(=O)N2CCOCC2)ccc1N1CCCC1 | -14% | i | 15% | -3 | u | 6%
CN1NC(=O)c2ccccc2NC1=S | x | x | x | -61* | x | x
O=C(NCc1ccc2c(c1)OCO2)c1nc(S(=O)(=O)Cc2ccccc2)ncc1Cl | u | -26% | 16µM* | -103* | u | -29%
CCOC(=O)C[C@H]1c2cc(F)ccc2S(=O)(=O)N1Cc1cc(OC)c(OC)c(OC)c1 | x | i | x | x | x | -9%
